The structures appear in SMILES notation. The panel holds about 83,000 compounds, 20% with a hit somewhere; the sample as a whole holds those more often.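 Step 1: grow cells in 96-well plates. Step 2: add test compound at a single concentration. Step 3: incubate 48 h. Step 4: record percent growth.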 Values without a mark were called inactive. The source made the active and inactive calls. Rule for the calls: active = growth percent below 10; inactive = the rest.

This note sets out measurements from PubChem BioAssay (NCI).

The first assay concerns SK-MEL-5 melanoma. Description: NCI-60 one-dose screen, 48 h (100 = growth as untreated, 0 = no growth, -100 = all killed). The settings on record: 10 µM unless noted.
With `Cc1cc2c(-c3nc4ccccc4n3C)c(O)c(O)cc2c(O)c1-c1c(C)cc2c(-c3nc4ccccc4n3C)c(O)c(O)cc2c1O`, the growth is 91.3%.

For `COc1ccc2sc(-n3nc4nc5n(c(=O)c4c3N)-c3ccccc3Sc3ccccc3-5)nc2c1`, the growth is 41.1%.

Regarding `CC(=O)Nc1ccc(C(=O)/C=C/c2ccc(N(C)C)cc2)cc1`, the growth is 98.7%.

Regarding `CCCC(=O)NNc1[nH]c(-c2ccc(OC)cc2)cc1C(=O)OCC`, the growth is 111%.

With `O=C(/C(Br)=C/c1ccccc1)c1ccccc1`, the growth is 84.9%.

Turning to `C/C=C(/C)C(=O)OC1C=C(CO)C(=O)C(OC(=O)C(C)(O)C(C)Cl)C1C(C)C` (stereo not given), the growth was -93% (active).

For `CC([C@H]1CC=C2C3CCC4=C[C@@H](N(C)C)CC[C@]4(C)C3CC[C@@]21C)N(C)C` (stereo not given in full), the growth is 23.6%.

In the case of `COc1ccc(/C=C2\SC(=O)N(Cc3cc(=O)oc4ccc(OC)cc34)C2=O)cc1`, the growth was 87.4%.

Take `CCCCCCCCCCCCCCCC[n+]1cccc(C#N)c1`: the growth was 58.3%.

On to `COc1ccc2cnc(N)c(C#Cc3cc(C(=O)Nc4ccc(CN5CCN(C)CC5)c(C(F)(F)F)c4)cnc3C)c2c1`, for which the growth was 34.6%.

With `CCCCCc1ccnc(CC(=O)c2ccc(OC)cc2)c1`, the growth is 79.4%.

Take `CCCCCCCCCCCCCCCCCC1=NCCN1CS(=O)(=O)O`: the growth was 87.3%.

For the molecule `COc1ccc(OC)c(Cn2cc3c(c2)-c2oncc2CC3)c1`, the growth is 20%.

For `CC1Cc2cc(F)ccc2-n2cccc21` (stereo not given), the growth is 109%.

In the case of `CC/C(=N\Nc1nc2ccccc2n1C)c1ccccn1`, the growth is -50.7% (active).

For `O=C(CN1C(=O)NC(c2ccccc2)(c2ccccc2)C1=O)c1ccc(N2CCCC2)cc1`, the growth is 70.8%.

With `COc1ccc(-c2nc(N)n(C(=S)Nc3ccccc3)n2)cc1`, the growth was 94%.

As for `Cc1sc(NC(=O)c2ccc(C(C)(C)C)cc2)c(C(=O)O)c1C`, the growth was 73.3%.

`C#CCCCCCCC[C@@H]1OC(=O)[C@H]([C@@H](C)CC)NC(=O)[C@H]([C@@H](C)CC)NC(=O)CC(=O)[C@@H]1C`: the growth was 101%.

Consider `CCOC1=C(Cl)C(=O)C(OCC)=C(Cl)C1=O`, for which the growth is 105%.

On to `Cc1ccc(CC(=O)O)c(C)c1`, for which the growth is 106%.

As for `O=C1C(=O)c2ccccc2C(O)=C1CCCc1ccc(Oc2ccccc2)cc1`, the growth is 55.1%.

For the molecule `CCOc1ccc2nc3ccc(Cl)cc3nc2c1`, the growth is 67.1%.

As to `CC[n+]1c(C)ccc2cc(C)ccc21`, the growth was 99.2%.

For the molecule `COC(=O)/C(Br)=C/c1c[nH]c2ccc(Br)cc12`, the growth was 85.1%.

Take `CC(=O)c1ccc2c(c1)c1ccccc1n2C`: the growth is 103%.

Regarding `Cc1ccc([C@@H]2C[C@H](O)Cc3ccccc3N2)s1`, the growth was 105%.

In the case of `COC(=O)/C=C/c1cc(O)c2oc(-c3ccc(O)c(O)c3)c(C(=O)OC)c2c1`, the growth is -13.3% (active).

In the case of `CCc1c(C)c2ccc(OCC(=O)N=Nc3c(O)[nH]c4ccccc34)c(C)c2oc1=O`, the growth is 34.2%.

Take `CC1=C(C)C[C@]2(C(=O)O[C@H]3CCCC[C@@H]32)[S@](=O)C1`: the growth is 107%.

Regarding `CCOC(=O)C1=NN(c2ccccc2)C2=NC(=O)/C(=C\c3cn(-c4ccccc4)nc3-c3cc4ccccc4o3)C(=O)N12`, the growth is 94.3%.

Take `COc1cc2c(/C=C3\C(=O)Nc4ccc(Br)cc43)c(Cl)n(C)c2cc1C`: the growth was -3% (active).

Regarding `COc1cc2c(cc1OC)C(Cc1cc(OC)c(OC)cc1[N+](=O)[O-])=NCC2`, the growth was 93.6%.

Consider `COc1ccc(-c2nc(SCC(C)C)nc(Nc3ccc([N+](=O)[O-])cc3)c2C#N)cc1`, for which the growth was 96.3%.

For `O=C(/C=C/c1c[nH]c2ccccc12)c1cc2ccccc2o1`, the growth was 102%.

For the molecule `O=C(CBr)OCc1ccc([N+](=O)[O-])o1`, the growth is 113%.

Turning to `C/C=C(/C)C(=O)OC1C=C(CO)C(=O)C(OC(=O)C2(C)OC2C)C1C(C)C` (stereo not given), the growth was -92.8% (active).

As to `O=C(Nc1ccc(Cl)c(Cl)c1)O/N=C\c1c(Cl)ccc([N+](=O)[O-])c1Cl`, the growth was 48.3%.

Turning to `Oc1ccc(CN(Cc2ccc(C(F)(F)F)cc2)Cc2ccc(O)c3ncccc23)c2cccnc12`, the growth is -32.6% (active).

Turning to `COc1cc(-c2nc(/C=C3/C(=O)Nc4ccccc43)c3ccccn23)cc(OC)c1OC`, the growth was 51.6%.

A further assay has as its system UACC-62 melanoma. The assay is described as above. The settings on record: 10 µM unless noted.
Take `Cc1cc2c(-c3nc4ccccc4n3C)c(O)c(O)cc2c(O)c1-c1c(C)cc2c(-c3nc4ccccc4n3C)c(O)c(O)cc2c1O`: the growth is 28.9%.

Consider `COc1ccc2sc(-n3nc4nc5n(c(=O)c4c3N)-c3ccccc3Sc3ccccc3-5)nc2c1`, for which the growth is 64.1%.

`CC(=O)Nc1ccc(C(=O)/C=C/c2ccc(N(C)C)cc2)cc1`: the growth is 102%.

For the molecule `CCCC(=O)NNc1[nH]c(-c2ccc(OC)cc2)cc1C(=O)OCC`, the growth was 99.6%.

In the case of `O=C(/C(Br)=C/c1ccccc1)c1ccccc1`, the growth is 8.01% (active).

`C/C=C(/C)C(=O)OC1C=C(CO)C(=O)C(OC(=O)C(C)(O)C(C)Cl)C1C(C)C` (stereo not given): the growth is -77% (active).

On to `CC([C@H]1CC=C2C3CCC4=C[C@@H](N(C)C)CC[C@]4(C)C3CC[C@@]21C)N(C)C` (stereo not given in full), for which the growth is -58.3% (active).

Turning to `COc1ccc(/C=C2\SC(=O)N(Cc3cc(=O)oc4ccc(OC)cc34)C2=O)cc1`, the growth was 66.3%.

Consider `CCCCCCCCCCCCCCCC[n+]1cccc(C#N)c1`, for which the growth is 83.9%.

Take `COc1ccc2cnc(N)c(C#Cc3cc(C(=O)Nc4ccc(CN5CCN(C)CC5)c(C(F)(F)F)c4)cnc3C)c2c1`: the growth was 26.3%.

With `CCCCCc1ccnc(CC(=O)c2ccc(OC)cc2)c1`, the growth was 89.5%.

On to `CCCCCCCCCCCCCCCCCC1=NCCN1CS(=O)(=O)O`, for which the growth was 88.9%.

With `COc1ccc(OC)c(Cn2cc3c(c2)-c2oncc2CC3)c1`, the growth is 53%.

In the case of `CC1Cc2cc(F)ccc2-n2cccc21` (stereo not given), the growth is 110%.

For the molecule `CC/C(=N\Nc1nc2ccccc2n1C)c1ccccn1`, the growth is -13.9% (active).

Take `O=C(CN1C(=O)NC(c2ccccc2)(c2ccccc2)C1=O)c1ccc(N2CCCC2)cc1`: the growth was 89.5%.

Regarding `COc1ccc(-c2nc(N)n(C(=S)Nc3ccccc3)n2)cc1`, the growth was 98%.

For `Cc1sc(NC(=O)c2ccc(C(C)(C)C)cc2)c(C(=O)O)c1C`, the growth is 98.4%.

Regarding `C#CCCCCCCC[C@@H]1OC(=O)[C@H]([C@@H](C)CC)NC(=O)[C@H]([C@@H](C)CC)NC(=O)CC(=O)[C@@H]1C`, the growth is 88.7%.

For the molecule `CCOC1=C(Cl)C(=O)C(OCC)=C(Cl)C1=O`, the growth was 98.1%.

For `Cc1ccc(CC(=O)O)c(C)c1`, the growth was 98.8%.

Regarding `O=C1C(=O)c2ccccc2C(O)=C1CCCc1ccc(Oc2ccccc2)cc1`, the growth is 36.5%.

As for `CCOc1ccc2nc3ccc(Cl)cc3nc2c1`, the growth is 79.4%.

As for `CC[n+]1c(C)ccc2cc(C)ccc21`, the growth is 96.1%.

Take `COC(=O)/C(Br)=C/c1c[nH]c2ccc(Br)cc12`: the growth was 68%.

For `CC(=O)c1ccc2c(c1)c1ccccc1n2C`, the growth was 83.2%.

Take `Cc1ccc([C@@H]2C[C@H](O)Cc3ccccc3N2)s1`: the growth is 117%.

Consider `COC(=O)/C=C/c1cc(O)c2oc(-c3ccc(O)c(O)c3)c(C(=O)OC)c2c1`, for which the growth was 36.6%.

On to `CCc1c(C)c2ccc(OCC(=O)N=Nc3c(O)[nH]c4ccccc34)c(C)c2oc1=O`, for which the growth was 22.8%.

On to `CC1=C(C)C[C@]2(C(=O)O[C@H]3CCCC[C@@H]32)[S@](=O)C1`, for which the growth was 104%.

`CCOC(=O)C1=NN(c2ccccc2)C2=NC(=O)/C(=C\c3cn(-c4ccccc4)nc3-c3cc4ccccc4o3)C(=O)N12`: the growth was 82.3%.

Regarding `COc1cc2c(/C=C3\C(=O)Nc4ccc(Br)cc43)c(Cl)n(C)c2cc1C`, the growth was 29.7%.

With `COc1cc2c(cc1OC)C(Cc1cc(OC)c(OC)cc1[N+](=O)[O-])=NCC2`, the growth was 83.7%.

On to `COc1ccc(-c2nc(SCC(C)C)nc(Nc3ccc([N+](=O)[O-])cc3)c2C#N)cc1`, for which the growth was 99%.

As for `O=C(/C=C/c1c[nH]c2ccccc12)c1cc2ccccc2o1`, the growth is 87.6%.

As for `O=C(CBr)OCc1ccc([N+](=O)[O-])o1`, the growth is 90.4%.

For `C/C=C(/C)C(=O)OC1C=C(CO)C(=O)C(OC(=O)C2(C)OC2C)C1C(C)C` (stereo not given), the growth was -73.7% (active).

`O=C(Nc1ccc(Cl)c(Cl)c1)O/N=C\c1c(Cl)ccc([N+](=O)[O-])c1Cl`: the growth was -63.5% (active).

Consider `Oc1ccc(CN(Cc2ccc(C(F)(F)F)cc2)Cc2ccc(O)c3ncccc23)c2cccnc12`, for which the growth is -21.3% (active).

Regarding `COc1cc(-c2nc(/C=C3/C(=O)Nc4ccccc43)c3ccccn23)cc(OC)c1OC`, the growth is 72.7%.
